Assay outcomes from PubChem BioAssay.
DAX1 inh-1: DAX1 (NR0B1) inhibitors on StAR promoter, primary screen, cell-based, luminescence, SF-1 (NR5A1), full-length DAX-1 | HEK293T StAR-luciferase reporter, SF-1/DAX-1 repression relief | inhibition, % at 6.8 µM | 1.1% of 370,000 active;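 active = inhibition above the mean over all tested compounds plus 3 SD, cut at about 3.6% in these data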;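 note: 0% = DAX-1 cells with DMSO and 100% = cells lacking DAX-1 with DMSO; higher inhibition means more luminescence from relief of DAX-1 repression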
SMARCA2 act: SMARCA2 (BRM) function activators, primary screen, cell-based, luminescence, high throughput; AID 652017, 2013; 1% of 370,000 active; activation, % at 9.1 µM; MG213 cells, MMTV-luciferase reporter, dexamethasone, overnight; in the data active = activation above about 7.8%;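 note: 0% = vehicle wells and 100% = reference activator wells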
DAX1 inh-2: DAX1 (NR0B1) inhibitors, primary screen, cell-based, HEK293, Gal4-DAX1, luciferase luminescence; AID 504766, 2011; Nuclear receptor subfamily 0 group B member 1 (Homo sapiens), P51843; inhibition, % at 6.75 µM; HEK293 Gal4-DAX1 luciferase reporter; 0.99% of 340,000 active;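 active = inhibition above the mean over all tested compounds plus 3 SD, cut at about 4.2% in these data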;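 note: 0% = DAX1-transfected cells with DMSO and 100% = empty-vector control cells with DMSO; inhibition shows as a rise in luminescence from relieved DAX1 repression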
Target sequence (P51843 207-470 limits assumed): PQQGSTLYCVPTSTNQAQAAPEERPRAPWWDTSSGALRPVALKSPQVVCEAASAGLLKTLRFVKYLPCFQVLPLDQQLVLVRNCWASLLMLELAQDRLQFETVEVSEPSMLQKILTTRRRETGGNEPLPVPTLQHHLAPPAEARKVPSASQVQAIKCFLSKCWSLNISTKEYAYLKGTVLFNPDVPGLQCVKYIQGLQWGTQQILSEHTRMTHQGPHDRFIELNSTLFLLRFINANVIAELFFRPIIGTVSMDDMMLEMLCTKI
hcDAF-12 act: H. contortus DAF-12 nuclear receptor activators, primary screen, cell-based, luminescence, HEK293, lit1-tk-luc reporter | HEK293 hcDAF-12 lit1-tk-luc reporter; 0% DMSO, 100% Δ7-dafachronic acid | activation, % at 6.8 µM | 1.4% of 370,000 active | AID 652067, 2013;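 active = activation above the mean of all tested compounds plus 3 SD, cut at about 5.5% in these data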;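 note: 100% = response to 3 µM Δ7-dafachronic acid high control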
ssDAF12 agonist: S. stercoralis DAF-12 nuclear receptor activators, primary screen, cell-based, luminescence, HEK293, GRIP1 co-expression, lit1-tk-luc. 1% of 370,000 active. HEK293 ssDAF-12/GRIP1 lit1-tk-luc reporter; % of 3 µM dafachronic acid response. Nuclear hormone receptor DAF-12 (Strongyloides stercoralis). activation, % at 6.8 µM;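 active = activation above the mean over all tested compounds plus 3 SD, cut at about 0.9% in these data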;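 note: 0% = DMSO-only wells and 100% = 3 µM delta7-dafachronic acid wells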
hgDAF12 agonist: H. glycines DAF-12 receptor agonists, primary screen, cell-based, luminescence, HEK293, GAL4 fusion, UAS-luciferase. Nuclear hormone receptor DAF-12 (Heterodera glycines), GAL4 fusion. HEK293 GAL4-hgDAF12 UAS-luciferase reporter, agonist luminescence; normalized to butyrate control. activation, % at 6.8 µM. 1.8% of 370,000 active. AID 687014, 2013;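 active = activation above a cutoff set at the mean of all screened compounds plus 3 SD, cut at about 10% in these data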;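 note: 0% = DMSO wells and 100% = sodium butyrate wells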
* marks the source's active call; other numbers are inactive results; / = no result shown. A selection: hits, their analogues and other compounds. The true share with any hit is near 4.8%.

SMILES	DAX1 inh-1	SMARCA2 act	DAX1 inh-2	hcDAF-12 act	ssDAF12 agonist	hgDAF12 agonist
CN(C)S(=O)(=O)c1ccc(/C(O)=C2/C(=O)C(=O)N(CCCN3CCOCC3)C2c2ccncc2)cc1 (stereo unspecified)	1	-4	5.1*	1	-2	1
COC(=O)[C@]12C[C@H](CC(=O)NCCCCc3ccccc3)C(=O)N(Cc3ccccc3)C1=C[C@H](C(C)(C)C)O[C@@H]2C	-1	-3	/	0	-1	1
CSCCC(NC(C)=O)C(=O)Oc1ccc2c3c(c(=O)oc2c1)CCCC3 (stereo unspecified)	-1	-3	0	-1	-2	-2
Cc1cc(NC(=O)c2cc(CC(C)C)on2)no1	1	3	0	2	0	7
COc1cc(/C=C2/C(=N)N3N=C(CC(=O)N4CCOCC4)SC3=NC2=O)ccc1OCc1ccc(F)cc1	3.8*	0	1	3	0	9
COc1ccc(C2=NOC(CN3C(=O)c4ccccc4S3(=O)=O)C2)cc1 (stereo unspecified)	2	4	1	4	1	12*
Clc1ccc(-c2[nH]ncc2N=Nc2ccccc2)cc1	-1	-2	1	0	-1	-2
COc1ccc(S[C@]2(C(=O)NCCCN(C)C)CC(=O)N[C@@H]2c2ccc(OC)cc2)cc1	0	-4	/	1	-1	-1
COC(=O)C1CN(Cc2ccccc2)CCS(=O)(=O)N1Cc1cn(Cc2ccccc2)nn1 (stereo unspecified)	0	-3	/	0	-2	0
O=C(CNC(=O)c1ccc(F)cc1)c1ccc(Cl)cc1	1	6	1	3	0	11*
O=c1oc(-c2cc3ccccc3o2)nc2sc3c(c12)CCCC3	0	1	1	1	4.2*	0
CCOC(=O)c1cccc(NC(=O)CN(C)S(=O)(=O)c2ccco2)c1	1	-5	/	-1	-1	-1
CN=C1S/C(=C\c2cc(C)n(-c3ccccc3F)c2C)C(=O)N1C	-2	-5	1	-3	-3	-6
CCNc1nc(NCC)n2c(SCC(=O)Nc3ccccc3OC(F)F)nnc2n1	0	1	1	-2	-1	-2
CC1CCCN(c2cccc3c2S(=O)(=O)N(Cc2cccc(Cl)c2)[C@@H](C)[C@H](c2ccccc2)O3)C1 (stereo partly specified)	2	-5	/	0	-1	2
Oc1ccccc1C=NN=C1c2ccccc2-c2ccccc21	-1	-2	1	3	2.1*	3
O=C(c1cccs1)N1CC[C@H]2[C@H](CCCN2Cc2cc(F)cc(F)c2)C1	0	-1	/	-1	-2	-1
COc1ccc(-n2c(COc3ccc(Cl)cc3)nnc2SCC(=O)Nc2ccc(Oc3ccccc3)cc2)cc1	-1	-4	/	-3	-2	5
COc1cccc2c(NCc3ccccc3)nc(-n3c(N)nc4ccccc43)nc12	/	/	/	-8	-3	-18
O=C(O)Cn1c(SCc2cccc3ccccc23)nc2ccccc21	0	2	0	6.1*	0	1
COc1ccc(-n2c(Cc3cccn3C)nnc2SCC(=O)N2CCOCC2)cc1	0	0	0	-1	-2	0
Oc1cccc(/C=N/Nc2ncnc3c2ncn3Cc2ccccc2)c1	1	0	1	2	-1	5
COc1cc(OC)cc(C(=O)NCCn2ccc3ccccc32)c1	1	-2	0	-3	0	0
CCOC(=O)[C@@]12CCCC3=C1N(CCC3)C(=O)[C@H]2CC(=O)N1CCCCC1	0	-3	/	2	-1	0
Cc1ccc(OCC(C)CN2CCC(C(O)(c3ccccc3)c3ccccc3)CC2)cc1 (stereo unspecified)	-1	-6	/	1	-1	2
SMILES	DAX1 inh-1	SMARCA2 act	DAX1 inh-2	hcDAF-12 act	ssDAF12 agonist	hgDAF12 agonist
Cc1ccc2nc3c(cc2c1)c(NC(=O)c1ccco1)nn3CC(C)C	-1	0	12*	-1	-2	0
O=C(Nc1ccc(F)cc1F)c1ccc2nc(N3CCOCC3)sc2c1	0	-5	-1	-1	-1	-2
CCCCc1ccc(NC(=O)C(C)CC)cc1 (stereo unspecified)	1	2	4.4*	0	-2	5
COc1cc(N=Nc2ccc3ccccc3c2)ccc1O	2	3	8.1*	6	1.7*	9
Cc1ccccc1C(=O)N[C@@H](Cc1cccnc1)C(=O)N1CCC[C@H]1C(=O)NCCc1ccccc1Cl	-1	2	/	-2	0	0
COc1ccccc1NC(=O)C/C(C)=N/NC(=O)C12CC3CC(CC(C3)C1)C2	1	2	2	-1	0	5
CCOC(=O)/C=C(\C)Sc1cc(O)c2ccccc2c1O	-1	-7	-3	5.8*	1	-4
COc1ccc(-c2cc(CNc3nc4cc(-c5ccccc5C)sc4c(=O)n3C)on2)cc1	4.3*	3	/	1	0	8
COc1ccc(Nc2cc(C)c3ccccc3n2)cc1	1	1	1	-1	-1	11*
CC(=O)c1ccc(NC(=S)NC(=O)c2c(Cl)c(C)nn2C)cc1	0	-2	4.7*	-1	-1	-3
COc1ccccc1C(CNC(=O)c1cccc(S(=O)(=O)NCc2ccccc2)c1)N(C)C (stereo unspecified)	0	-1	4.8*	0	-1	0
COc1cccc(C2CCCCN(C)C2=O)c1 (stereo unspecified)	1	-3	4.6*	-2	-2	0
O=C(CC12CC3CC(CC(C3)C1)C2)NC(=S)N1CCCCC1	0	-2	1	-1	1.2*	0
O=C(Nc1ccc2c(c1)CCC2)C1CCCN(c2ncccn2)C1 (stereo unspecified)	2	0	1	2	-1	11*
CCN(CC)c1ccc(C=NNC(=O)Cc2cc(=O)[nH][nH]2)c(O)c1	0	-5	/	1	-2	0
NC(=O)c1cc2ccncc2c2ccccc12	0	-3	0	-3	-2	11*
CC(=NNC(=O)c1ccncc1)c1ccccc1Cl	0	-1	0	0	-1	2
O=C(NCCN1CCCCCC1)c1ccc(CS(=O)(=O)c2ccc(Br)cc2)o1	/	/	1	/	/	/
C[C@H]1CN(S(=O)(=O)C(C)(C)C)[C@@H](CCO)/C1=C\c1ccccc1	-2	-3	/	-2	-1	-2
COc1ccc(-n2cc(C(=O)c3ccccc3O)cn2)cc1	4	-1	0	5	0	11*
